# Laboratory results from ChEMBL document CHEMBL1961873, “Compounds: GSK PKIS; Assays: Nanosyn kinase panel” (2012).
# Where “and” joins values, the source holds several entries; their conditions need not be identical. Equal values may be shown once.
# Assays:
# [1] = molecular target: Serine/threonine-protein kinase pim-2 (Homo sapiens) (UniProt Q9P1W9); conditions: at 1 µM;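 also: each value is a mean of the inhibition measurements against the kinase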
# [2] = molecular target: Serine/threonine-protein kinase pim-3 (Homo sapiens) (UniProt Q86V86); conditions: at 0.1 µM
# [3] = molecular target: Serine/threonine-protein kinase pim-3 (Homo sapiens) (UniProt Q86V86); conditions: at 1 µM
# [4] = molecular target: T1, MAP kinase-activated protein kinase 5 (Homo sapiens) (UniProt Q8IW41); conditions: at 0.1 µM
# T1 sequence (whole entry): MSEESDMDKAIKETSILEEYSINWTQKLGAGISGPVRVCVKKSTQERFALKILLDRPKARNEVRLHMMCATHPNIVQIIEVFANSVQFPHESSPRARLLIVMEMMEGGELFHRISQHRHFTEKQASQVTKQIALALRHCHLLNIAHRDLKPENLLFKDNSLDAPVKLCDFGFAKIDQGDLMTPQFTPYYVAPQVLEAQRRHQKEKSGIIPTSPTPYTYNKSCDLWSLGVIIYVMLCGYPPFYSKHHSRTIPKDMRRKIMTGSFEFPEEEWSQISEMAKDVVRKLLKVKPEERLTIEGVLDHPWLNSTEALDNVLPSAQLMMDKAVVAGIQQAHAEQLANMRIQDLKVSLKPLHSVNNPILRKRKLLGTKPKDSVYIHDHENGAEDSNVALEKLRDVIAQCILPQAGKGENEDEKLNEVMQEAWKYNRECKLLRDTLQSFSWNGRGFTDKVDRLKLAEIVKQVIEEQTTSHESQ
# [5] = molecular target: T1, MAP kinase-activated protein kinase 5 (Homo sapiens); conditions: at 1 µM
# [6] = molecular target: Serine/threonine-protein kinase SIK1 (Homo sapiens) (UniProt P57059); conditions: at 0.1 µM
# [7] = molecular target: Serine/threonine-protein kinase SIK1 (Homo sapiens) (UniProt P57059); conditions: at 1 µM
# [8] = molecular target: Serine/threonine-protein kinase SIK2 (Homo sapiens) (UniProt Q9H0K1); conditions: at 0.1 µM
# [9] = molecular target: Serine/threonine-protein kinase SIK2 (Homo sapiens) (UniProt Q9H0K1); conditions: at 1 µM
# [10] = molecular target: T2, Serine/threonine-protein kinase TBK1 (Homo sapiens) (UniProt Q9UHD2); conditions: at 0.1 µM
# T2 sequence (whole entry): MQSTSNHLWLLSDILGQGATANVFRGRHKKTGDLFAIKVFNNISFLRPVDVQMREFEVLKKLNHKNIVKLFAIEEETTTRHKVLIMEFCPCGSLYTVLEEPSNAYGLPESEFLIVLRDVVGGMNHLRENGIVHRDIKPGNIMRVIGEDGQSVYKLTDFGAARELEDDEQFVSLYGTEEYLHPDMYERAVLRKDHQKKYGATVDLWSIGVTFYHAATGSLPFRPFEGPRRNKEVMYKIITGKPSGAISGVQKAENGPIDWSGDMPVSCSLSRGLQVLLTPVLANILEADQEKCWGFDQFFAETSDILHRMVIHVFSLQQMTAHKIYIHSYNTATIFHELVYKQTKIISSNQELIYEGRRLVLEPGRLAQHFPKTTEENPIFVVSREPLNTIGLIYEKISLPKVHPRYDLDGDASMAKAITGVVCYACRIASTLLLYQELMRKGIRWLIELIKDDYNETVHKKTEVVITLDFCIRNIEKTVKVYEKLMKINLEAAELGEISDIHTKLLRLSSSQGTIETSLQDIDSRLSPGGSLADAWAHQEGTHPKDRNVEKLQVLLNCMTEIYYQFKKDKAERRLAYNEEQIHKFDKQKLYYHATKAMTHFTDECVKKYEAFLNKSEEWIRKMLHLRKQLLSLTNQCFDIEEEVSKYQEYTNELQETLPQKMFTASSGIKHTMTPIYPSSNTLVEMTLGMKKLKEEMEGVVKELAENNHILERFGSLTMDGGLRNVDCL
# [11] = molecular target: T2, Serine/threonine-protein kinase TBK1 (Homo sapiens); conditions: at 1 µM
# [12] = molecular target: T3, Testis-specific serine/threonine-protein kinase 1 (Homo sapiens) (UniProt Q9BXA7); conditions: at 0.1 µM
# T3 sequence (whole entry): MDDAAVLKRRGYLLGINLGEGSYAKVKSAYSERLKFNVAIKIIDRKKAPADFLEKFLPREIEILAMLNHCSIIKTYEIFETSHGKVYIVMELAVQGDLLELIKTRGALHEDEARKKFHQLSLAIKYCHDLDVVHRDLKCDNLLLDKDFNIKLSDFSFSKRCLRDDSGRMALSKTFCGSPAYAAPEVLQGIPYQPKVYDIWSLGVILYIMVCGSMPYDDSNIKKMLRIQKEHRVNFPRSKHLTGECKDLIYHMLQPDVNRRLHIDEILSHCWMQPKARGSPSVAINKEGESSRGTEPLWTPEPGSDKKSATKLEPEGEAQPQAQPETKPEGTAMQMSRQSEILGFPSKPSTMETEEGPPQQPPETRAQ
# [13] = molecular target: T3, Testis-specific serine/threonine-protein kinase 1 (Homo sapiens); conditions: at 1 µM
# [14] = molecular target: T4, Testis-specific serine/threonine-protein kinase 2 (Homo sapiens) (UniProt Q96PF2); conditions: at 0.1 µM
# T4 sequence (whole entry): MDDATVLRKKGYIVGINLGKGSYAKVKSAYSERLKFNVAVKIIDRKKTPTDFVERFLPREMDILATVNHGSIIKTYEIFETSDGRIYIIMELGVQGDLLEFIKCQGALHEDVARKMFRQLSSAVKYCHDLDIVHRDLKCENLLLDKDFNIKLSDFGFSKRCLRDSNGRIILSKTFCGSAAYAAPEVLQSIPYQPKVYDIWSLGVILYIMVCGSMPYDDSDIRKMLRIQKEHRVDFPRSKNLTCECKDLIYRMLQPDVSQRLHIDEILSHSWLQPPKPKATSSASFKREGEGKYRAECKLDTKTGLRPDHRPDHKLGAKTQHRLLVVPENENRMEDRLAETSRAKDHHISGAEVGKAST
# [15] = molecular target: T4, Testis-specific serine/threonine-protein kinase 2 (Homo sapiens); conditions: at 1 µM
# [16] = molecular target: Casein kinase I isoform alpha (Homo sapiens) (UniProt P48729); conditions: at 0.1 µM
# [17] = molecular target: Casein kinase I isoform alpha (Homo sapiens) (UniProt P48729); conditions: at 1 µM
# [18] = molecular target: Casein kinase I isoform gamma-1 (Homo sapiens) (UniProt Q9HCP0); conditions: at 0.1 µM
# [19] = molecular target: Casein kinase I isoform gamma-1 (Homo sapiens) (UniProt Q9HCP0); conditions: at 1 µM
# [20] = molecular target: Casein kinase I isoform gamma-2 (Homo sapiens) (UniProt P78368); conditions: at 0.1 µM;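 also: values are mean inhibition figures reported as part of the GSK PKIS dataset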
# Sequence of Casein kinase I isoform gamma-2 (Homo sapiens) (P78368 whole entry, looked up, canonical isoform): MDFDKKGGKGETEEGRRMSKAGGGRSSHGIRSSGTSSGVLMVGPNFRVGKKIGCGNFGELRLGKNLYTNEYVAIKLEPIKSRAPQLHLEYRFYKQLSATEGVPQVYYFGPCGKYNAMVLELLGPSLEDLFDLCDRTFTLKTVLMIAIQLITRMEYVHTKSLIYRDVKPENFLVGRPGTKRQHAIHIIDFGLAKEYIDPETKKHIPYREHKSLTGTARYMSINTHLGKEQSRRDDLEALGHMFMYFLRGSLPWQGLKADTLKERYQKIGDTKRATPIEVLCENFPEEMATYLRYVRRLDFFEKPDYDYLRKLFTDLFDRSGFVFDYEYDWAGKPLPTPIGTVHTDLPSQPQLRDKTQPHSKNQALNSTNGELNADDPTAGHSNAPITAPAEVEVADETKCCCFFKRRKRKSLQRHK
# Sequence of Serine/threonine-protein kinase SIK2 (Homo sapiens) (Q9H0K1 whole entry, looked up): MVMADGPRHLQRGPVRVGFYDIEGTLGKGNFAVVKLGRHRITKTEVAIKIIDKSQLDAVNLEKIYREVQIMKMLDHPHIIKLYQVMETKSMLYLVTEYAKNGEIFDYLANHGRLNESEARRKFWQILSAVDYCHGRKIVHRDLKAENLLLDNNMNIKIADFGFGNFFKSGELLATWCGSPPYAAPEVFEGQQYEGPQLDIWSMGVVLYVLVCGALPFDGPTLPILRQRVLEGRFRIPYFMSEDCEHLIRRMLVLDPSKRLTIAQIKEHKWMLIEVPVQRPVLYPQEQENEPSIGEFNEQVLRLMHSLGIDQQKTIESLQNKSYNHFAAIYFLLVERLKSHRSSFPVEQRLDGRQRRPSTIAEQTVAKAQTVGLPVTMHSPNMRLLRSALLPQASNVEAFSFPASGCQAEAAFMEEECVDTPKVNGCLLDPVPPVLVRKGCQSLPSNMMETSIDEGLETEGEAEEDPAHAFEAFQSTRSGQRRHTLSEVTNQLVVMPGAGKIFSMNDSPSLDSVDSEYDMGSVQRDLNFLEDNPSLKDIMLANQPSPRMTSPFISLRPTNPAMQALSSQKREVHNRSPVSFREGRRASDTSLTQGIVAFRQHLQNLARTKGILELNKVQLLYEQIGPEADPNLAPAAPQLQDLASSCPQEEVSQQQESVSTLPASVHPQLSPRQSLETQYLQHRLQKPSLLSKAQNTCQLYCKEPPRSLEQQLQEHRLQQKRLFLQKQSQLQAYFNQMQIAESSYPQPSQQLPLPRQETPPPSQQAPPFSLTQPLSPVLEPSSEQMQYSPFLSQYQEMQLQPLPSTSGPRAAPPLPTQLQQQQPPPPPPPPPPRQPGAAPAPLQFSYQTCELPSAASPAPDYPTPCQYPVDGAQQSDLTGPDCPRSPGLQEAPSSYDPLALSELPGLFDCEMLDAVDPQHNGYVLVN
# Sequence of Serine/threonine-protein kinase pim-2 (Homo sapiens) (Q9P1W9 whole entry, looked up): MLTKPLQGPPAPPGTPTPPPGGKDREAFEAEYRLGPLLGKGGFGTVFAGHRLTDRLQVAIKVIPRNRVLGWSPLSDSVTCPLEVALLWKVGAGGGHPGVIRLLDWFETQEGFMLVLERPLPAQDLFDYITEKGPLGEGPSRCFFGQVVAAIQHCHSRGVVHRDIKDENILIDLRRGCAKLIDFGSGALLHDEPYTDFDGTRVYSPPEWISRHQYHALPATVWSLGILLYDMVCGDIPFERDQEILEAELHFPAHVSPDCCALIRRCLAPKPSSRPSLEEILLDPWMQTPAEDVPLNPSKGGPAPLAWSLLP
# Sequence of Serine/threonine-protein kinase SIK1 (Homo sapiens) (P57059 whole entry): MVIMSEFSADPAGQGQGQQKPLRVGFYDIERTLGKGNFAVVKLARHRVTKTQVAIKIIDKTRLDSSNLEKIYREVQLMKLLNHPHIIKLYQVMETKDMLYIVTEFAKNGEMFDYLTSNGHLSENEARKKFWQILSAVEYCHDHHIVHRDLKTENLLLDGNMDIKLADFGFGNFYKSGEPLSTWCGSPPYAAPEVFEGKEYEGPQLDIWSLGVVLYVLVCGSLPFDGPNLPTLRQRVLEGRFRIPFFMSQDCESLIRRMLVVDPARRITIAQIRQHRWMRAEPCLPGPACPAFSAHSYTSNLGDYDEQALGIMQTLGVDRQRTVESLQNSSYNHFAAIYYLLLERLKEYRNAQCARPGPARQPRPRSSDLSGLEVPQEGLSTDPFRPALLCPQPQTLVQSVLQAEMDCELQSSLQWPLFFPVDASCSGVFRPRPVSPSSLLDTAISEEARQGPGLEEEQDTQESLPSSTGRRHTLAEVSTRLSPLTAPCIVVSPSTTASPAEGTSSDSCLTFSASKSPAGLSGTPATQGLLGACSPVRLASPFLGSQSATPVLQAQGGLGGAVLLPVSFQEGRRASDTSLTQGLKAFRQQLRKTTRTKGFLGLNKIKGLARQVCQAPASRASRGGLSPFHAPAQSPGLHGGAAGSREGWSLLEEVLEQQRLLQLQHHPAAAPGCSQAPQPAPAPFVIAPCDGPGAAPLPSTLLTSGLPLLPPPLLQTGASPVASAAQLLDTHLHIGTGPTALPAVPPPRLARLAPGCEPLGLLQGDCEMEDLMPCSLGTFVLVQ
# Sequence of Casein kinase I isoform alpha (Homo sapiens) (P48729 2-337 limits assumed): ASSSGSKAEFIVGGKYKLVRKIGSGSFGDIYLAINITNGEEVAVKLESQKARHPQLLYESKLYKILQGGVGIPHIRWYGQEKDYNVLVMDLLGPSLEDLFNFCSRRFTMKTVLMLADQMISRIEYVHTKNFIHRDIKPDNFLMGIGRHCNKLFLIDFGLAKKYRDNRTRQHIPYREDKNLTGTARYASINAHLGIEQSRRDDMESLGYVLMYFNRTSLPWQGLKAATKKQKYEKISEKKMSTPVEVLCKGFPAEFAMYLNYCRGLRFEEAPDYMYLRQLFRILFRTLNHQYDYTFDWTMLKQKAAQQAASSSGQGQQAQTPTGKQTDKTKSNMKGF
# Sequence of Casein kinase I isoform gamma-1 (Homo sapiens) (Q9HCP0 whole entry, looked up, canonical isoform): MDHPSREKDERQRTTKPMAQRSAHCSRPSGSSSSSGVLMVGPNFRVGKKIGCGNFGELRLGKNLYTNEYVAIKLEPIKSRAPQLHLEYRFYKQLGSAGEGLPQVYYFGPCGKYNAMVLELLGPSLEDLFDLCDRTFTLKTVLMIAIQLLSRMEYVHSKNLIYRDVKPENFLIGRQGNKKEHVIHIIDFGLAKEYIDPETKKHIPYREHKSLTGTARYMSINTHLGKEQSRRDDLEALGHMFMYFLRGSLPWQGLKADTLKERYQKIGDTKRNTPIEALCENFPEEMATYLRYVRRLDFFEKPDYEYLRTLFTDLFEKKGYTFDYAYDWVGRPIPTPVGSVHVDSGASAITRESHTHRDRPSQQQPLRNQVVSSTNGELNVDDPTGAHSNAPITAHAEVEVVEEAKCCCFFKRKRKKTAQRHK
SMILES,inhibition [1],inhibition [2],inhibition [3],inhibition [4],inhibition [5],inhibition [6],inhibition [7],inhibition [8],inhibition [9],inhibition [10],inhibition [11],inhibition [12],inhibition [13],inhibition [14],inhibition [15],inhibition [16],inhibition [17],inhibition [18],inhibition [19],inhibition [20]
CC1(C)CC(n2cnc(-c3ccc(F)cc3)c2-c2ccnc(N)n2)CC(C)(C)N1,0.96%,-0.62%,0.93%,0.28%,0.93%,0.72%,3.05%,1.72%,1.15%,0.42%,0.35%,1.43%,2.2%,0.62%,2.34%,12.5%,58.5%,0.31%,2.25%,0.35%
CN1CCC(C(=O)Nc2n[nH]c3nc(-c4ccc(O)cc4)c(Br)cc23)CC1,14.5% and 16.5%,8.95% and 8.97%,48.5% and 44.8%,1.61% and 0.79%,3.66% and 0.86%,3.1% and 1.53%,9.27% and 8.23%,7.89% and -2.04%,9.87% and 5.33%,4.48% and 3.27%,6.1% and 2.08%,5.11% and 0.23%,7.56% and 2.61%,3.45% and 1.03%,5.78% and 1.94%,2.56% and 1.97%,5.54% and 3%,0.95% and 1.75%,4.18% and 2.3%,1.05% and 1.85%
CCOc1ccc2c(-c3ccnc(Nc4cc(OC)cc(C(F)(F)F)c4)n3)cnn2n1,-0.11%,1.13%,1.42%,-0.27%,-0.8%,2.02%,6.72%,-0.16%,2.02%,-0.57%,37%,0.8%,0.89%,0.22%,-0.73%,2.19%,3.91%,-0.62%,1.33%,-0.22%
Cc1cc(O)cc(C)c1/C=C/c1cncc(C(=O)OC(C)(C)C)c1,1.55%,-1.42%,2.22%,0.68%,1.6%,18.8%,71.9%,10.5%,12.3%,2.04%,2.33%,2.62%,1.67%,1.48%,1.69%,1.27%,3.48%,2.21%,2.97%,1.74%
COc1ccc(-c2nn3ncccc3c2-c2ccnc(Nc3ccc(F)c(F)c3)n2)cc1,4.2%,4.52%,6.05%,1.6%,4.42%,1.5%,8.64%,8.32%,7.08%,-2.71%,5.55%,4.21%,5.79%,2.03%,5.03%,4.64%,6.66%,4.01%,4.36%,3.31%
CCCNc1cccc(-n2ncc3c(N/N=C/c4ccncc4)ncnc32)c1,0.32%,3.58%,4.06%,0.95%,1.6%,3.14%,9.54%,-0.68%,21.1%,2.22%,20.2%,1.42%,6.17%,0.21%,3.17%,0.14%,1.89%,0.84%,1.57%,1.79%
COC(=O)Nc1nc2ccc(Oc3ccc(NC(=O)Nc4cc(C(F)(F)F)ccc4F)cc3)cc2s1,0.12%,0.39%,0.5%,0.07%,-0.36%,-0.78%,0.54%,0.97%,-6.65%,-0.35%,-0.01%,0.44%,1.02%,-1.47%,0.19%,-1.12%,3.01%,-0.2%,-0.02%,-0.36%
Cc1cc(O)cc(C)c1/C=C/c1cncc(C(N)=O)c1,0.5%,-0.22%,-1.42%,0.25%,-0.19%,48.9%,89%,6.79%,37.5%,2.21%,1.71%,0.78%,0.81%,0.45%,-0.39%,-2.11%,2.52%,2.23%,3.19%,1.83%
CCn1c(-c2nonc2N)nc2cncc(C(=O)NCCNC)c21,18.8%,26.3%,69.3%,1.39%,1.58%,3.17%,9.07%,2.51%,6.02%,4.08%,9.32%,7.08%,32.1%,2.36%,1.74%,4.37%,4.77%,4.39%,5.89%,3.81%
